Measurements: PubChem BioAssay (Tox21)
Unmarked numbers belong to inactive results. Results filed as inconclusive are left out. A call without a number means that no potency is given here. Active and inactive are the calls of the source. Unless noted, the call rests on the fitted dose curve.

What was measured:
[1] = Nuclear factor erythroid 2-related factor 2/antioxidant responsive element (Nrf2/ARE) small molecule agonists: qHTS cell viability counter screen in human keratinocytes (AID 1919968; active means well fitted curve in the direction sought with a large enough effect in the repeat runs; an effect the other way counts as inactive or inconclusive; further: nearly all actives have a fitted effect of over 55% in size; further: potency means the concentration at half of the fitted maximal effect)
Procedure, shortened: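 Cells of the KeratinoSens line were plated at 1,500 per well and left for 5 h before compound transfer from DMSO stocks. After a 23 h incubation (37 C, 5% CO2), CellTiter-Fluor was added. Signal was taken as fluorescence intensity 1 h later.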

[2] = target: Gonadotropin-releasing hormone receptor (Homo sapiens) (UniProt P30968); assay: Human gonadotropin-releasing hormone receptor (GnRHR) small molecule agonists, calcium flux assay in GnRHR-HEK293 cells (AID 1920063); further: nearly all actives have a fitted effect of over 35% in size
Procedure, shortened: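 Compounds dissolved in DMSO are pin-transferred onto dye-loaded GnRHR-HEK293 cells, which were seeded 18 h before at 37 C/5% CO2. Calcium signal is read as fluorescence intensity at 1 s intervals for 3 min.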

[3] = target: KiSS-1 receptor (Homo sapiens) (UniProt Q969F8); assay: Human kisspeptin (KISS1R) small molecule agonists, calcium flux assay in KISS1R-HEK293 cells (AID 1920064; active means well fitted curve in the direction sought with a large enough effect in the repeat runs; an effect the other way counts as inactive or inconclusive)
Procedure, shortened: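 Cell line: HEK293, stable human KISS1R. Dye loading 1 h at 37 C after 18 h culture. Read: kinetic fluorescence, 480/540 nm, 3 min at 1 s intervals.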

[4] = G protein-coupled receptor (GPCR) small molecule agonists, calcium flux assay: HEK293 wild type cell line counter screen (AID 1920065)
Procedure, shortened: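 Tox21 10K compounds, 15 concentrations each in triplicate, pin-transferred in DMSO onto dye-loaded cells; kinetic read at 480/540 nm for 3 min, 1 s intervals.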

[5] = p53 small molecule agonists, cell-based qHTS assay with human liver microsomes (AID 1963577);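 further: p53 response element beta-lactamase reporter cells with liver microsomes plus NADPH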
Procedure, shortened: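 16 h, 37 C exposure of p53RE-bla cells to compounds with human liver microsomes and NADPH (0.5 mg/mL final each); detection via LiveBLAzer mixture, 2 h dark at room temperature.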

[6] = p53 small molecule agonists, cell-based qHTS assay with rat liver microsomes (AID 1963578)
Procedure, shortened: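 With rat liver microsomes and NADPH present (0.5 mg/mL final each), p53RE-bla cells are treated with compound for 16 h at 37 C. LiveBLAzer detection mixture is then applied for 2 h at room temperature in the dark.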

[7] = p53 small molecule agonists, cell-based qHTS assay with rat liver microsomes: qHTS cell viability counter screen (AID 1963580); further: nearly all actives have a fitted effect of over 45% in size
Procedure, shortened: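 Cytotoxicity counter screen: intracellular ATP read by CellTiter-Glo luminescence in the p53 reporter wells. HCT-116 p53RE-bla cells were treated for 16 h at 37 C alongside rat liver microsomes and NADPH, each 0.5 mg/mL final.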

[8] = p53 small molecule agonists, cell-based qHTS assay: qHTS cell viability counter screen (AID 1963581); further: nearly all actives have a fitted effect of over 45% in size
Procedure, shortened: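 ATP content measured by luminescence in HCT-116 p53RE-bla cells treated 16 h at 37 C, same wells as the reporter screen.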

[9] = p53 small molecule agonists, cell-based qHTS assay (AID 1963582; active means well fitted activation curve with a large enough effect in the signal ratio in the repeat runs, not every such curve was filed as active; the % refers to the signal ratio)
Procedure, shortened: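 16 h compound exposure (37 C) of p53 response element–bla cells, preceded by 5 h recovery at 37 C/5% CO2; read-out via LiveBLAzer B/G FRET substrate, 2 h RT, fluorescence intensity.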

[10] = target: 5-hydroxytryptamine receptor 2A (Homo sapiens) (UniProt P28223); assay: 5-hydroxytryptamine receptor 2A (HTR2A) small molecule antagonists, cell-based qHTS assay (AID 1963586); further: nearly all actives have a fitted effect of over 45% in size; further: potency means the concentration at half of the fitted maximal effect
Procedure, shortened: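 CHO cells stably expressing human HTR2A were plated for 18 h at 37 C, then loaded with calcium dye for 1 h. Compounds were preincubated 5 min at room temperature before DOI (4 nM solution) was added. Kinetic fluorescence was read for 3 min.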

[11] = target: 5-hydroxytryptamine receptor 2A (Homo sapiens) (UniProt P28223); assay: 5-hydroxytryptamine receptor 2A (HTR2A) small molecule agonists, cell-based qHTS assay (AID 1963587); further: nearly all actives have a fitted effect of over 30% in size
Procedure, shortened: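 Kinetic calcium-flux fluorescence (2 min, 1 sec intervals) after compound addition in agonist mode. HTR2A-CHO cells were cultured 18 h, then dye-loaded 1 h at 37 C.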

[12] = target: Muscarinic acetylcholine receptor M1 (Homo sapiens) (UniProt P11229); assay: Cholinergic receptor muscarinic 1 (CHRM1) small molecule antagonists, cell-based qHTS assay (AID 1963588); further: nearly all actives have a fitted effect of over 40% in size; further: potency means the concentration at half of the fitted maximal effect
Procedure, shortened: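 Compounds were tested at 15 concentrations in three independent runs. Dye-loaded CHRM1-CHO cells were exposed 5 min at room temperature before stimulation by acetylcholine added at 50nM. Intracellular calcium was read kinetically on FDSS for 3 min.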

[13] = target: Muscarinic acetylcholine receptor M1 (Homo sapiens) (UniProt P11229); assay: Cholinergic receptor muscarinic 1 (CHRM1) small molecule agonists, cell-based qHTS assay (AID 1963589); further: nearly all actives have a fitted effect of over 35% in size
Procedure, shortened: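 Homogeneous fluorescence calcium flux, agonist mode. Human M1-expressing CHO cells; compound dosed at 15 concentrations, three independent runs; signal sampled every 1 sec.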

[14] = cAMP Responsive Elements (CRE) small molecule agonists, cell-based qHTS assay (AID 1963590)
Procedure, shortened: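 HEK 293T cells stably bearing CRE-bla were plated at 2,000 cells per well and rested 18 h. Compounds, positive controls or DMSO were added for 3 h at 37 C. LiveBLAzer B/G substrate was then loaded for 2 h at room temperature.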

[15] = cAMP Responsive Elements (CRE) small molecule antagonists, cell-based qHTS assay (AID 1963591; active means well fitted inhibition curve with a large enough effect in the signal ratio in the repeat runs, not every such curve was filed as active; the % refers to the signal ratio)
Procedure, shortened: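 First, CRE-bla HEK293T cells settled 18 h at 37 C. Next, compound and 0.25 uM final NKH477 were applied for 3 h. Last, LiveBLAzer B/G substrate was loaded for 2 h at room temperature.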

[16] = target: Beta-2 adrenergic receptor (Homo sapiens) (UniProt P07550); assay: Adrenergic beta2 receptor (ADRB2) small molecule antagonists, cell-based qHTS assay (AID 1963592); further: series mostly up to about 92 µM; nearly all actives have a fitted effect of over 50% in size
Procedure, shortened: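 Assay format: CHO-ADRB2 cells, 18-20hr seeding at 37C/5% CO2, then compound plus 1nM isoproterenol agonist mix for 0.5hr RT. Homogeneous time-resolved fluorescence cAMP detection after 1hr, expressed as 665/615 nm ratio.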

[17] = target: Beta-2 adrenergic receptor (Homo sapiens) (UniProt P07550); assay: Adrenergic beta2 receptor (ADRB2) small molecule agonists, cell-based qHTS assay (AID 1963593);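 further: CHO cells stably overexpressing human ADRB2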
Procedure, shortened: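 CHO cells stably over-expressing ADRB2 were plated overnight at 37C, then dosed with compounds plus a stimulation mix containing 100uM IBMX and 25uM Ro-20-1724 for 0.5hr at room temperature. cAMP was measured by HTRF competition, 1hr.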

[18] = target: D(2) dopamine receptor (Homo sapiens) (UniProt P14416); assay: Dopamine D2 receptor (DRD2) small molecule agonists, cell-based qHTS assay (AID 1963594); further: nearly all actives have a fitted effect of over 35% in size; further: potency means the concentration at half of the fitted maximal effect
Procedure, shortened: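 cAMP accumulation in DRD2-HEK293 cells measured by HTRF after 1 h detection; compounds added 10 min before NKH477 (200nM […]) forskolin-analogue stimulation, 30 min at room temperature, with Ro20-1724 present at 0.1 mM final.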

[19] = target: D(2) dopamine receptor (Homo sapiens) (UniProt P14416); assay: Dopamine D2 receptor (DRD2) small molecule antagonists, cell-based qHTS assay (AID 1963595; active means well fitted inhibition curve with a large enough effect in the signal ratio in the repeat runs, with a control signal flat; the % refers to the signal ratio)
Procedure, shortened: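 HEK293 cells stably expressing DRD2 were preincubated with 0.1 mM Ro20-1724, then with compound for 10 min at room temperature. Cells were stimulated with 200 nM NKH477 plus 12 nM quinpirole for 30 min, and cAMP was read by HTRF.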

[20] = p53 small molecule agonists, cell-based qHTS assay with human liver microsomes: qHTS cell viability counter screen (AID 1963579); further: nearly all actives have a fitted effect of over 45% in size
Procedure, shortened: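 In this multiplexed counter screen, the reporter plates were subsequently treated with CellTiter-Glo so that cell viability, reflected by luminescence, could be recorded for p53RE-bla cells dosed 16 h with compounds under microsomal activation (HLM and NADPH).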

Muscarinic acetylcholine receptor M1 (Homo sapiens), sequence (P11229 whole entry, looked up): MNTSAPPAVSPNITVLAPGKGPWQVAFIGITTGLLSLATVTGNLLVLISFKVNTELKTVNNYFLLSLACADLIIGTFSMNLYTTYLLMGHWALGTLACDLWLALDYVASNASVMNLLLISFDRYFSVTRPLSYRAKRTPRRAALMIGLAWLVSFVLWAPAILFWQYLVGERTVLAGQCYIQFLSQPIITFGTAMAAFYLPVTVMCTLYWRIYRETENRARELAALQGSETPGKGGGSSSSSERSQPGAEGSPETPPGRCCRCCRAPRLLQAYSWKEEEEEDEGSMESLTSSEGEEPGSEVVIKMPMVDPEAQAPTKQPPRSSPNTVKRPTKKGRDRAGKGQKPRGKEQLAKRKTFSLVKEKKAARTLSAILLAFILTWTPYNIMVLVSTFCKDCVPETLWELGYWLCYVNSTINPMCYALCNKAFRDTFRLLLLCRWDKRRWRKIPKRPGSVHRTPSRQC
Beta-2 adrenergic receptor (Homo sapiens), sequence (P07550 whole entry, looked up): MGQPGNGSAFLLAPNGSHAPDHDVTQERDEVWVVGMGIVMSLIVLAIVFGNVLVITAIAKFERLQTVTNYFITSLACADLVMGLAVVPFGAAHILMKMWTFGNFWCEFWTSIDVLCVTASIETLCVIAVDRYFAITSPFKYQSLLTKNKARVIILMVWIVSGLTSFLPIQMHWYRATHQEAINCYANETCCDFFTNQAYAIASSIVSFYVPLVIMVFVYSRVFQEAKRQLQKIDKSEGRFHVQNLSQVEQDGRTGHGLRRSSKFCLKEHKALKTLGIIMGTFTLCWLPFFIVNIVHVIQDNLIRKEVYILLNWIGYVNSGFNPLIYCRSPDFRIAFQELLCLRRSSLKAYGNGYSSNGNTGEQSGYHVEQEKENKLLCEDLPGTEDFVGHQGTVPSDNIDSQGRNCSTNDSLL
Gonadotropin-releasing hormone receptor (Homo sapiens), sequence (P30968 whole entry, looked up): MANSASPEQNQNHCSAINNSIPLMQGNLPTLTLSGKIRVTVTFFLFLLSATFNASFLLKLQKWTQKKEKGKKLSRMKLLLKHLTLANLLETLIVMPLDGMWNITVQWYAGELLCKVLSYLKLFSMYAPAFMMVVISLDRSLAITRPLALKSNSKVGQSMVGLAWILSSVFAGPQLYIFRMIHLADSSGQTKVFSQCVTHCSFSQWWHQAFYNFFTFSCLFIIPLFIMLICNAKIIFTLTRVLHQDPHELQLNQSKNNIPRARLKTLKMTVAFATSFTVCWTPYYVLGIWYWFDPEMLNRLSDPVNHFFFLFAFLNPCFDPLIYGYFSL
5-hydroxytryptamine receptor 2A (Homo sapiens), sequence (P28223 whole entry, looked up): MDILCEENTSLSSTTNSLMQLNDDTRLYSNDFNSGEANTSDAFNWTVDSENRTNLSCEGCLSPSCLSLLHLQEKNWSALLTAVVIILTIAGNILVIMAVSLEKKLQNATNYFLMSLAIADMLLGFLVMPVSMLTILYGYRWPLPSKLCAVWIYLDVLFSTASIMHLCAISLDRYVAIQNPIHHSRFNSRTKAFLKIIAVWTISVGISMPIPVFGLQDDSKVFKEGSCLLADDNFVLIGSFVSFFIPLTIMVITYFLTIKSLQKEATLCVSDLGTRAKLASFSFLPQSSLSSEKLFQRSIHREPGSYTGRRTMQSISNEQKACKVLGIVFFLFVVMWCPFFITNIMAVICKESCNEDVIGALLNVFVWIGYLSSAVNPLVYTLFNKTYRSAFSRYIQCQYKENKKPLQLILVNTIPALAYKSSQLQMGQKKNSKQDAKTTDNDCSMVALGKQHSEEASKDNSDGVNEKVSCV
D(2) dopamine receptor (Homo sapiens), sequence (P14416 whole entry, looked up): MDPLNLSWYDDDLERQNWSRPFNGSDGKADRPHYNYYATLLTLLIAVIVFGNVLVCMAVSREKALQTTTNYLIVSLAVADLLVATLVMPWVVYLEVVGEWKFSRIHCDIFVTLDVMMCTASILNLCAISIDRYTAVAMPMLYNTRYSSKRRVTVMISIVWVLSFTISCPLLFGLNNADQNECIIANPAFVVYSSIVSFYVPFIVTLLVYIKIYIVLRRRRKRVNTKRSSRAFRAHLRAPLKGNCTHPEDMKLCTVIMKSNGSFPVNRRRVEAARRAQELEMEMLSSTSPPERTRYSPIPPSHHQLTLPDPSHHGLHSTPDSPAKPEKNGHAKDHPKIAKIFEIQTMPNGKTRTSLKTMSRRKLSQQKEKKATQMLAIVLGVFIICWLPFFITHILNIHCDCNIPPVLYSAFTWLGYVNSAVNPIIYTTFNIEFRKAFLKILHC
KiSS-1 receptor (Homo sapiens), sequence (Q969F8 whole entry, looked up): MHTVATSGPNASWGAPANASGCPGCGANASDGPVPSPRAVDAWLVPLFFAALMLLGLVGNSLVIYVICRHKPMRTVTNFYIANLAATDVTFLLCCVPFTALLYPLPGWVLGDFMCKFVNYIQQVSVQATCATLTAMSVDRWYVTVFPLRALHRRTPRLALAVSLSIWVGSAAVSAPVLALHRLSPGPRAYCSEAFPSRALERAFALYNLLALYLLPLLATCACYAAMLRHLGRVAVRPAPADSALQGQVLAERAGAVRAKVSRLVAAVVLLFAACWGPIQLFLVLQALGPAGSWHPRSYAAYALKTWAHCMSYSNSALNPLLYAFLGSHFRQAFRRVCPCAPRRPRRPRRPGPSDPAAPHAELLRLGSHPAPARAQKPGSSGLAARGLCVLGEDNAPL

SMILES	Potency [1]	Potency [2]	Potency [3]	Potency [4]	Potency [5]	Potency [6]	Potency [7]	Potency [8]	Potency [9]	Potency [10]	Potency [11]	Potency [12]	Potency [13]	Potency [14]	Potency [15]	Potency [16]	Potency [17]	Potency [18]	Potency [19]	Potency [20]
C=CCCCCCC	inactive	inactive	inactive	inactive	inactive	inactive	inactive	inactive	inactive	inactive	inactive	inactive	inactive	inactive	inactive	inactive	inactive	inactive	inactive	–
C[C@@H]1C[C@H]2O[C@@]3(O[C@@H]2C(C)(C)O)[C@H](O)[C@@]2(C)[C@@H]4CC[C@H]5C(C)(C)[C@@H](O[C@@H]6OC[C@@H](O)[C@H](O)[C@H]6O)CC[C@@]56C[C@@]46CC[C@]2(C)[C@@H]13	inactive	inactive	inactive	inactive	inactive	inactive	inactive	inactive	–	–	inactive	inactive	inactive	–	–	inactive	–	inactive	inactive	–
Cc1ccc(C(C)(C)C)c(O)c1	inactive	inactive	inactive	inactive	inactive	inactive	inactive	inactive	inactive	inactive	–	–	inactive	–	–	inactive	–	inactive	inactive	–
COC(=O)/C=C(\C)CCC=C(C)C	inactive	inactive	inactive	inactive	inactive	–	inactive	inactive	inactive	inactive	inactive	inactive	inactive	inactive	inactive	inactive	–	inactive	inactive	inactive
CCCC(=O)OC(C)(C)Cc1ccccc1	inactive	inactive	inactive	inactive	–	inactive	inactive	inactive	inactive	inactive	inactive	inactive	inactive	inactive	inactive	inactive	inactive	inactive	inactive	inactive
[Cl][Au]([Cl])[Cl]	3060 nM (active)	inactive	inactive	inactive	inactive	inactive	–	–	–	inactive	inactive	inactive	inactive	–	–	inactive	inactive	–	inactive	–
CC(C)(c1ccccc1)c1ccccc1	inactive	inactive	inactive	inactive	inactive	–	inactive	inactive	–	inactive	inactive	1100 nM (active)	–	inactive	inactive	inactive	inactive	inactive	–	inactive
c1ccc2occc2c1	inactive	inactive	inactive	inactive	inactive	inactive	–	–	–	375 nM (active)	inactive	inactive	–	inactive	inactive	–	–	–	inactive	–
CC(C)=CC(C)(C)C	inactive	inactive	inactive	inactive	–	inactive	inactive	inactive	inactive	inactive	–	inactive	inactive	–	inactive	–	–	inactive	inactive	inactive
CCCC(=O)OCC	inactive	inactive	inactive	inactive	–	inactive	inactive	inactive	inactive	inactive	inactive	inactive	inactive	inactive	inactive	inactive	–	inactive	inactive	inactive
CCCCCC[C@@H](O)C/C=C\CCCCCCCC(=O)OC	inactive	inactive	inactive	inactive	inactive	inactive	–	inactive	inactive	inactive	inactive	–	inactive	inactive	inactive	inactive	–	inactive	inactive	–
CC(=O)/C=C/C=C1/C2CCC(C2)C1(C)C (stereo not given)	inactive	inactive	inactive	inactive	–	inactive	inactive	inactive	inactive	inactive	–	inactive	inactive	inactive	inactive	inactive	inactive	inactive	inactive	inactive
CCNc1nc(NC(C)CC)nc(OC)n1 (stereo not given)	inactive	inactive	inactive	inactive	inactive	–	inactive	inactive	–	inactive	inactive	inactive	inactive	inactive	–	inactive	inactive	inactive	inactive	–
CCCC(C)C(=O)O (stereo not given)	inactive	inactive	inactive	inactive	–	inactive	inactive	inactive	inactive	inactive	–	inactive	inactive	–	inactive	inactive	–	inactive	inactive	inactive
O=C(O)c1ccc(-n2nc(-c3ccccc3O)nc2-c2ccccc2O)cc1	inactive	inactive	inactive	inactive	–	inactive	inactive	inactive	inactive	inactive	inactive	inactive	inactive	–	–	inactive	–	11200 nM (active)	inactive	inactive
